In all, about 81,000 sequences were measured (“one-hybrid fitness for binding NBS DNA”: median about -0.1, highest 2% from about 0.36 on). The list comes from a sample in which the highest values are over-represented; it also holds similar and randomly drawn sequences.
B1: Caulobacter ParB omega fusion; a variant is named by its letters at X, in order, B8GW30 (parent)
chain: MESVVVGEPGMSEGRRGLGRGLSALLGEVDAAPAQAPGEQLGGSREAPIEILQRNPDQPRRTFREEDLEDLSNSIREKGVLQPILVRPSPDTAGEYQIVAGERAWRAAQRAGLKTVPIMVRELDDLAVLEIGIIENVQRADLNVLEEALSYKVLMEKFERTQENIAQTIGKSXSHVANXMRLLXLPDEVQSYLVSGELTAXHARAIAAAADPVALAKQIIEGGLSVRETEALARKAPNLSAGKSKGGRPPRVKDTDTQALESDLSSVLGLDVSIDHRGSTGTLTITYATLEQLDDLCNRLTRGI

Variants of: B1
Test: one-hybrid fitness for binding NBS DNA (the Noc-binding site; scaled: cognate 1, non-cognate 0); higher = stronger binding
Details: with NBS DNA site
Outline: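 Selection: bacterial one-hybrid in E. coli USO, HIS3 reporter with the site 19 bp from the promoter, 48 hours at 37°C on M9-minus-histidine plus 0.1 mM IPTG and 5 mM 3-AT. Libraries were Caulobacter ParB with four randomised specificity codons, sequenced on Illumina before and after selection. Fitness is the rescaled log change in variant-to-wild-type read ratio, anchored to the cognate and non-cognate sites.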

one-hybrid fitness for binding NBS DNA, 0.776:
RRMT

one-hybrid fitness for binding NBS DNA, 0.272:
QRVV

one-hybrid fitness for binding NBS DNA, 0.417:
RMYT
CRKR

one-hybrid fitness for binding NBS DNA, 0.22:
QCSY

one-hybrid fitness for binding NBS DNA, 0.492:
RCMT

one-hybrid fitness for binding NBS DNA, 0.345:
QQKD

one-hybrid fitness for binding NBS DNA, 0.338:
QSRI
RRMY

one-hybrid fitness for binding NBS DNA, 0.237:
RRGM

one-hybrid fitness for binding NBS DNA, 0.233:
QTAM

one-hybrid fitness for binding NBS DNA, 0.265:
QCQY

one-hybrid fitness for binding NBS DNA, 0.591:
IDNI

one-hybrid fitness for binding NBS DNA, 0.469:
KRFR

one-hybrid fitness for binding NBS DNA, 0.55:
RRGS

one-hybrid fitness for binding NBS DNA, 0.284:
QQAH

one-hybrid fitness for binding NBS DNA, 0.336:
QQKP

one-hybrid fitness for binding NBS DNA, 0.548:
RTAR

one-hybrid fitness for binding NBS DNA, 0.36:
QSQS

one-hybrid fitness for binding NBS DNA, 0.553:
QRHY

one-hybrid fitness for binding NBS DNA, 0.633:
RMRT

one-hybrid fitness for binding NBS DNA, 0.373:
CRRR

one-hybrid fitness for binding NBS DNA, 0.441:
RTFR

one-hybrid fitness for binding NBS DNA, 0.391:
QTFS

one-hybrid fitness for binding NBS DNA, 0.256:
QREY

one-hybrid fitness for binding NBS DNA, 0.508:
QRCY

one-hybrid fitness for binding NBS DNA, 0.587:
RKMT

one-hybrid fitness for binding NBS DNA, 0.343:
RSCS

one-hybrid fitness for binding NBS DNA, ≤ 0.2:
QQYG
QQPK
QQVM
QQAK
QQDM
QQDG
QQDK
QQYK
ASHP
HWMG
ITPE
GQNS
TPEF
IIVG
NNMC
SQHR
QCGI
QPRI
IDCI
IDPI
QREI
QSGI
PDRM
MWKT
DTEY
DDNC
PMEV
FFGC
MTER
QTYI
QCNI
QTDI
QRDI
HLFS
RRGP
RRGD
PPPL
GQQS
RDPN
DGTL
SCPT
WTEY
YTWG
PYNR
QMQH
QMQP
QPQS
QHQN
CTNW
LAHD
LHIV
RPMT
RTMK
RTMG
RKMM
RFMT
PHSL
GMRS
SYNI
EIAA
WPVG
AYDR
PHAW
RMQD
RMSG
RMSK
RMGK
RMGF
RMQP
NYTS
GQGC
AMCS
NVHT
RMPT
PILE
WLPE
CTVI
RAMV
RKCP
RTCP
RMCD
RPCS
RKCN
RMCP
IART
NTSG
NVYS
KVTC
QPTP
RWEY
ARSD
RCSW
RTFN
RTAH
RTAN
VCRV
RISE
TSIF
HHVS
SALW
HAHM
QQMK
QQMF
QQMP
QQMD
QQMN
TPTE
MRFN
SLPK
RCHW
TPGK
DQFT
QQAD
DRLH
NPTI
WVVG
ARKE
GRRW
PTWL
PTTT
ARAA
RHGE
QELE
DGQC
KKKY
RSWM
QSCY
QCLY
QSLY
QRPY
QPCY
HFFC
LYPV
TISM
AKHW
ALKD
SPCC
WADF
RNVM
SLWP
MHGS
FLKC
NLKN
QPGY
QPSY
QPHY
KKIT
QYVI
PAGP
AGDQ
RWTS
MTVE
MHPL
NLEL
YEAS
NRKY
QSQY
GKDL
ARSS
LLLY
CRDR
CRYR
CRVR
CCKR
SYHR
CIIR
QLHC
DTYG
LLQA
YPAF
QLRP
QLYH
EPSE
WYYR
QNWS
TTNM
AGGD
QTAP
QTFK
QTAD
QTFN
YQLR
LRHP
REPM
TKNF
SEEG
RKVP
RPVT
ILKV
VPFY
KPAR
DRFR
KCAR
NRFR
STSG
QPKV
QKCV
QRPV
QAVV
QAQV
QKVV
NHES
WMIP
VPEL

one-hybrid fitness for binding NBS DNA, 0.342:
QLKV

one-hybrid fitness for binding NBS DNA, 0.347:
RMLT

one-hybrid fitness for binding NBS DNA, 0.223:
RTKG

one-hybrid fitness for binding NBS DNA, 0.584:
QQMR

one-hybrid fitness for binding NBS DNA, 0.37:
QRGI

one-hybrid fitness for binding NBS DNA, 0.289:
QRDY
QRWY

one-hybrid fitness for binding NBS DNA, 0.371:
RMQT

one-hybrid fitness for binding NBS DNA, 0.521:
QRQY

one-hybrid fitness for binding NBS DNA, 0.46:
RCCS

one-hybrid fitness for binding NBS DNA, 0.401:
QTAH

one-hybrid fitness for binding NBS DNA, 0.51:
QTAS

one-hybrid fitness for binding NBS DNA, 0.227:
RKKG

one-hybrid fitness for binding NBS DNA, 0.3:
QCGY

one-hybrid fitness for binding NBS DNA, 0.242:
RKKQ

one-hybrid fitness for binding NBS DNA, 0.407:
QQRG
QCRI

one-hybrid fitness for binding NBS DNA, 0.478:
QTRI

one-hybrid fitness for binding NBS DNA, 0.571:
QRGY

one-hybrid fitness for binding NBS DNA, 0.393:
QAKV

one-hybrid fitness for binding NBS DNA, 0.586:
QLRS

one-hybrid fitness for binding NBS DNA, 0.691:
RKKT

one-hybrid fitness for binding NBS DNA, 0.319:
QLRN

one-hybrid fitness for binding NBS DNA, 0.718:
QRRY

one-hybrid fitness for binding NBS DNA, 0.348:
RMWT

one-hybrid fitness for binding NBS DNA, 0.476:
QQKM

one-hybrid fitness for binding NBS DNA, 0.433:
QRYY

one-hybrid fitness for binding NBS DNA, 0.699:
QRKY

one-hybrid fitness for binding NBS DNA, 0.297:
QCNY

one-hybrid fitness for binding NBS DNA, 0.234:
RTCH

one-hybrid fitness for binding NBS DNA, 0.222:
QQMH

one-hybrid fitness for binding NBS DNA, 0.506:
QQKK

one-hybrid fitness for binding NBS DNA, 0.394:
QHQS
QMQS

one-hybrid fitness for binding NBS DNA, 0.477:
QRSY

one-hybrid fitness for binding NBS DNA, 0.482:
QQAT

one-hybrid fitness for binding NBS DNA, 0.512:
RKVT

one-hybrid fitness for binding NBS DNA, 0.556:
QRNY

one-hybrid fitness for binding NBS DNA, 0.866:
RTKR

one-hybrid fitness for binding NBS DNA, 0.588:
QRKV

one-hybrid fitness for binding NBS DNA, 0.344:
QRVY

one-hybrid fitness for binding NBS DNA, 0.324:
RRGN

one-hybrid fitness for binding NBS DNA, 0.432:
RMGT

one-hybrid fitness for binding NBS DNA, 0.368:
QQMS

one-hybrid fitness for binding NBS DNA, 0.479:
QCKV

one-hybrid fitness for binding NBS DNA, 0.525:
RKCS

one-hybrid fitness for binding NBS DNA, 0.253:
RMIT

one-hybrid fitness for binding NBS DNA, 0.252:
QLYS

one-hybrid fitness for binding NBS DNA, 0.483:
RMST

one-hybrid fitness for binding NBS DNA, 0.448:
QCQS

one-hybrid fitness for binding NBS DNA, 0.271:
QRIY

one-hybrid fitness for binding NBS DNA, 0.43:
QRRI

one-hybrid fitness for binding NBS DNA, 0.221:
RRMM

one-hybrid fitness for binding NBS DNA, 0.406:
QKKV

one-hybrid fitness for binding NBS DNA, 0.499:
QQRK
QQMT

one-hybrid fitness for binding NBS DNA, 0.416:
RTVR

one-hybrid fitness for binding NBS DNA, 0.541:
KRAR

one-hybrid fitness for binding NBS DNA, 0.44:
RRGH

one-hybrid fitness for binding NBS DNA, 0.305:
RSMT

one-hybrid fitness for binding NBS DNA, 0.447:
QRLY

one-hybrid fitness for binding NBS DNA, 0.217:
QTAN

one-hybrid fitness for binding NBS DNA, 0.403:
QRNI

one-hybrid fitness for binding NBS DNA, 0.452:
QLRH

one-hybrid fitness for binding NBS DNA, 0.435:
QQFT

one-hybrid fitness for binding NBS DNA, 0.258:
QHIS
QCHY

one-hybrid fitness for binding NBS DNA, 0.467:
RTCS

one-hybrid fitness for binding NBS DNA, 0.491:
RTMT

one-hybrid fitness for binding NBS DNA, 0.303:
RTKM

one-hybrid fitness for binding NBS DNA, 0.657:
QQKH

one-hybrid fitness for binding NBS DNA, 0.254:
QRYI

one-hybrid fitness for binding NBS DNA, 0.339:
RTFS

one-hybrid fitness for binding NBS DNA, 0.383:
RMCS

From a collection of fitness landscapes (doi:10.1016/j.celrep.2020.107928)
